Laboratory results: paper PMC4336329 (PLoS ONE, 2015)
Among all 310,000 compounds or so, about 14,000 (4.5%) showed an effect of 50% or more. Effects have a minus sign here. Only a selection was taken, and strong results are over-represented in it overall.

Target: human ether-à-go-go-related gene (hERG) potassium channel (human, UniProt Q12809)
Experiment: primary screen, population patch clamp on CHO cells stably expressing hERG; higher = less effect of the substance
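Note: peak tail current of the secondary pulse compared with the same well before compound.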

Sequence of human ether-à-go-go-related gene (hERG) potassium channel (Q12809 whole entry, looked up): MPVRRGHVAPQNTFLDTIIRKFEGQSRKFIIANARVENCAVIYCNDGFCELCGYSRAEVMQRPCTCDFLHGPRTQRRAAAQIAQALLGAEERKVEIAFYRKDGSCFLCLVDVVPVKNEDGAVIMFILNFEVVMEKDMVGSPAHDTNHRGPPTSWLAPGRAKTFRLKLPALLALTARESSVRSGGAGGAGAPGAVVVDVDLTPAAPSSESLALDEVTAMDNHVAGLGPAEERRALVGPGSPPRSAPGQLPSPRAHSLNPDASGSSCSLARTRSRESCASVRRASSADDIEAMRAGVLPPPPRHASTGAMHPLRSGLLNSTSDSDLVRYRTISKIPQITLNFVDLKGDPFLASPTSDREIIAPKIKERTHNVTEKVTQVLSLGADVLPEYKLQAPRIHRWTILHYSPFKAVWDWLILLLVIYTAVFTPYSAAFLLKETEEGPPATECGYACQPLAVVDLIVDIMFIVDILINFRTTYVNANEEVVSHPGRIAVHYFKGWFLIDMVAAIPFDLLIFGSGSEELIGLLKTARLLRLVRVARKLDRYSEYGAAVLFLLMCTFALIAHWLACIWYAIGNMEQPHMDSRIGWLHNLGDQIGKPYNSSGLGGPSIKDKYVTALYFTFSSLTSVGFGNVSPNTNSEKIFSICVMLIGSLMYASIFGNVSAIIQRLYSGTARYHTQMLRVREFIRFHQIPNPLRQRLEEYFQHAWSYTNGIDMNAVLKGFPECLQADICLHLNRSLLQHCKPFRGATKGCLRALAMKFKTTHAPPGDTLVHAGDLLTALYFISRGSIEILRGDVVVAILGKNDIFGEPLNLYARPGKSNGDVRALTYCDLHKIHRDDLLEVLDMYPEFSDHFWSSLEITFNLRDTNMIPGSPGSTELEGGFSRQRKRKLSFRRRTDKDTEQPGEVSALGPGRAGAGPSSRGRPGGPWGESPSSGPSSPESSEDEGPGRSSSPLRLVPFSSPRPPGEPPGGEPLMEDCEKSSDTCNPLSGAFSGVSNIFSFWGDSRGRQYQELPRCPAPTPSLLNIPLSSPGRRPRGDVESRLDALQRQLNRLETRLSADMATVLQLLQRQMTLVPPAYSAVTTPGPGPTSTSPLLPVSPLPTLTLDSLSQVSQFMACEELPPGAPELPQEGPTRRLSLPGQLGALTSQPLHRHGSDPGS

Row | Structure (SMILES) | hERG current change (%, negative = inhibition) at 10uM [%]
1 | O=C(O)CC1(CC(=O)Nc2cc(C(F)(F)F)cc(C(F)(F)F)c2)CCCCC1 | 18.6
2 | COc1cc(NC(=O)C2=C(C)OCCS2)c(Cl)cc1C(=O)NCCN(C)C | -3.65
3 | C[C@H]1CCC(=O)N([C@H](COc2ccccc2)Cc2ccccc2)CC1 | -42.7
4 | COc1cc(C)c(CN2CCC(Cc3ccccc3)CC2)cc1C | -45.3
5 | COC(=O)CCC(=O)OC1(C)C(=O)C2=CN(CCCOC(C)C)C(c3ccc(OC)cc3)=CC2=C(Br)C1=O (stereo not drawn) | -22.7
6 | COc1ccccc1CN1CCN(Cc2nc(-c3ccc(C)cc3)oc2C)CC1 | -58.8
7 | CCn1ccnc1CN(C)Cc1cn(-c2cccc(C)c2)nc1-c1cccc(F)c1 | -18.3
8 | COCCCNC(=O)CSc1ccc(Cl)cc1 | 2.32
9 | Cc1cc(C)nc(/N=C(\N)Nc2cc([N+](=O)[O-])ccc2C)n1 | -49
10 | COc1ccc(OC(C)C(=O)NCC2CCCO2)cc1 (stereo not drawn) | 18.5
11 | O=C(CN1CCN(S(=O)(=O)c2cccc(Cl)c2)CC1)N1CCCCC1 | -24.8
12 | O=S(=O)(O)c1cnccc1Nc1cccc(C(F)(F)F)c1 | 5.95
13 | CN1CCN(/N=C/c2nc(-c3ccccc3)n3ccccc23)CC1 | -19.9
14 | CC(=O)c1ccc(OCC(O)CN2CCN(Cc3ccc4c(c3)OCO4)CC2)cc1 (stereo not drawn) | -34.8
15 | CCOCCCn1c(SCC(=O)N(C)C2CCS(=O)(=O)C2)nc2ccccc2c1=O (stereo not drawn) | -37.5
16 | COc1ccc(NC(=O)CSC2=C(C#N)C(c3ccco3)C3=C(CCCC3=O)N2)c(OC)c1 (stereo not drawn) | -33.2
17 | Cc1cccc(C)c1NC(=O)CCCSc1nnc(-c2ccc(Cl)cc2)n1-c1ccccc1 | -3.49
18 | CCOc1cc2[nH]c(=O)n(CCCN3CCN(c4ccc(OC)cc4)CC3)c(=O)c2cc1OCC | -67.8
19 | CCOc1ccc(S(=O)(=O)N2CCCCC2)cc1NS(=O)(=O)c1cccs1 | 4.67
20 | Cn1cc(Br)c(C(=O)Nc2c(F)c(F)c(F)c(F)c2F)n1 | -6.6
21 | O=C(COC(=O)c1cc([N+](=O)[O-])ccc1N1CCOCC1)Nc1ccc(Cl)cc1 | -28.2

Row | Structure (SMILES) | hERG current change (%, negative = inhibition) at 10uM [%]
22 | COc1cccc(CN2C(=O)CCC2(C)C(=O)NC2CCCCCC2)c1 (stereo not drawn) | -11.7
23 | CC1=C(C(=O)OCc2ccccc2)C(c2ccc(Cl)cc2Cl)NC(=O)N1CCCCCC(=O)O (stereo not drawn) | -16.2
24 | CSc1ccccc1NC(=O)CN(C)C(=O)CCc1c[nH]c2ccccc12 | 0.0989
25 | COc1c(O)ccc(/C=N/NC(=O)c2ccc3c(c2)OCCO3)c1[N+](=O)[O-] | 7.36
26 | Cc1cccc(N2CN(Cc3cccnc3)CNC2=S)c1 | -3.28
27 | Cc1ccc(S(=O)(=O)N2CCN(Cc3ccccc3)CC2)c(C)c1N(C)S(=O)(=O)c1ccccc1 | 5.81
28 | CN(C(=O)COC(=O)c1cc(S(=O)(=O)N2CCCCC2)ccc1N1CCOCC1)C1CCS(=O)(=O)C1 (stereo not drawn) | -6.63
29 | CC(=O)c1ccc(Oc2cc(C)nc(-n3nc(C)cc3C)n2)cc1 | -59.9
30 | COc1ccc(-c2cc3ccccc3n2CC(O)CN2CCOCC2)cc1 (stereo not drawn) | -13.5
31 | O=C(NCc1ccccc1Cl)C1CCN(S(=O)(=O)N2CCCC2)CC1 | 12.5
32 | COc1ccc(-c2ccc(NS(=O)(=O)c3cc([N+](=O)[O-])ccc3C)cc2)nn1 | -25.5
33 | Cc1cc(C(F)(F)F)nn1CC(=O)Nc1ccc2c(c1)OCO2 | -2.91
34 | CCCCNC(=O)CSc1nnc(NC(C)=O)s1 | -10.6
35 | O=C(CSc1nnc(-c2ccccc2)o1)NC1CCCCC1 | -16.6
36 | O=C(c1cc2sccc2n1Cc1ccccc1)N1CCN(c2nc3ccccc3s2)CC1 | -17
37 | O=C(CSCc1cccc(CSCC(=O)Nc2ccccc2)n1)Nc1ccccc1 | -67
38 | COc1ccc(Cl)cc1NC(=O)CCN1C(=O)C2C3C=CC(C4CC34)C2C1=O (stereo not drawn) | -24.4
39 | O=C(NN1CCOCC1)c1cc(-c2ccccc2)nc2ccccc12 | -8.03
40 | O=C(C1CCN(CCCc2ccccc2)CC1)N(CCc1ccccc1)Cc1ccccc1.O=C(O)C(=O)O | -75
41 | CCN1CCN(C(=S)Nc2ccc([N+](=O)[O-])cc2)CC1 | -26.6
42 | Cc1cccc(NC(=O)N2CCCC2)c1 | 12.4

Row | Structure (SMILES) | hERG current change (%, negative = inhibition) at 10uM [%]
43 | COCCCNC(=O)Cn1ccc(N)nc1=O | 11.4
44 | CC(C)(C)NCC(O)COc1cccc2[nH]c(=O)[nH]c12.Cl (stereo not drawn) | 7.11
45 | Cc1ccc(C(=O)N/C(=C/c2ccc(F)cc2)C(=O)NCc2ccncc2)cc1 | -72.8
46 | CCc1nnc(NC(=O)CSc2nnc(CNc3cccc(C)c3)n2-c2ccccc2)s1 | 3.35
47 | O=C(CN1C(=O)C2CC=CCC2C1=O)Nc1ccc(S(=O)(=O)NC2=NCCCCC2)cc1 (stereo not drawn) | 1.02
48 | COc1cccc(C(=O)N2CCC(C(=O)NCc3ccco3)CC2)c1 | -14.9
49 | O=C(CN1CCN(Cc2ccc(Cl)cc2)CC1)N/N=C/c1c[nH]c2ccccc12 | -52.9
50 | COc1ccc(C(=O)C2CCCN(C3CSCCSC3)C2)cc1OC (stereo not drawn) | -21.8
51 | CN(C)CCNC(=O)c1ccc2c(=O)n(Cc3ccc(Cl)cc3)c(=S)[nH]c2c1 | -27.8
52 | O=C(NC1CCN(C(=S)Nc2ccc(F)cc2)CC1)c1ccco1 | -39
53 | COc1cc(/C=C/C(=O)O)cc(S(=O)(=O)Nc2ccccc2SC)c1OC | 15.5
54 | Cc1ccc(F)cc1NC(=O)c1sc2ncn(CC(=O)N3CCN(c4ccccn4)CC3)c(=O)c2c1C | -5.06
55 | CCCCCc1ccc(OCCCC[n+]2cccc(C)c2)c(CCCCC)c1.[Cl-] | -71.1
56 | O=C1CCN(Cc2cccnc2)CCN1[C@H](CO)c1ccccc1 | 16
57 | COc1ccc(S(=O)(=O)N(C)C)cc1NC(=O)COC(=O)CC1CCCC1 | -72.8
58 | COc1ccccc1C(CCNCc1ccc(N(C)C)cc1)c1ccc(OC(C)C)cc1 (stereo not drawn) | -73.8
59 | O=[N+]([O-])c1ccc(CSc2nnc(SCc3ccc(Cl)cc3)s2)cc1 | 16.8
60 | Cc1cc(C(=O)C(C)Sc2cccc[n+]2[O-])c(C)n1-c1ccc(Cl)cc1 (stereo not drawn) | -12.8
61 | CN(CCC#N)C(=O)c1cc2c(s1)-c1ccccc1SC2 | -8.88
62 | O=C(c1cc(COc2ccc(F)cc2Cl)on1)N1CCCC(OCc2cccnc2)C1 (stereo not drawn) | -53.5
63 | NS(=O)(=O)c1ccc(Oc2ccc(S(N)(=O)=O)cc2)cc1 | 0.75

Row | Structure (SMILES) | hERG current change (%, negative = inhibition) at 10uM [%]
64 | COc1ccc(OC)c(NC(=O)NNC(=O)c2cc3occc3[nH]2)c1 | 14.3
65 | Cc1ccc(CN2CC(C(=O)OCc3ccccc3Cl)CC2=O)cc1 (stereo not drawn) | 0.354
66 | Cc1cc(Nc2cccc(Cl)c2)c2ccccc2n1 | -68.8
67 | Cc1cc(Br)ccc1NC(=O)C1CCN(S(=O)(=O)c2cnc[nH]2)CC1 | 8.88
68 | Cc1ccc2nc3c(cc(C(=O)NCCCn4ccnc4)n3C)c(=O)n2c1 | -34.1
69 | COc1ccc(NC(=O)CSc2ncn[nH]2)c([N+](=O)[O-])c1 | -4.71
70 | COC(=O)c1cc(S(=O)(=O)NCC2CCN(CCc3cccs3)CC2)cn1C | -49.6
71 | Cc1cnc(C(=O)NC2CC(C)(C)Cc3c2cnn3-c2ccccc2)cn1 (stereo not drawn) | -39
72 | CC(=O)Nc1sc2c(c1C#N)CCC(C)C2 (stereo not drawn) | -3.48
73 | CN(C)CCSc1nc(-c2ccccc2)nc2c1COC(C)(C)C2 | -69.1
74 | Cc1cccc(OCC(=O)Nc2ccc3oc(=O)ccc3c2)c1 | 8.55
75 | Cc1ccc2[nH]c3c(=O)n(CC(=O)Nc4ccccc4N4CCN(C)CC4)ncc3c2c1 | -5.73
76 | CCCOc1ccc(N2CC(C(=O)Nc3ccccc3C(=O)NC)CC2=O)cc1 (stereo not drawn) | -71.8
77 | O=C(Nc1nc2ccccc2s1)C1CCN(S(=O)(=O)c2cc([N+](=O)[O-])ccc2Cl)CC1 | 10.4
78 | CCN(c1ccccc1)S(=O)(=O)c1ccc(N2CCN(c3ccccc3O)CC2)nc1 | -0.538
79 | Cc1c(C)n(CCc2ccccc2)c2ncnc(NCCCN(C)C)c12 | -58
80 | O=C(NCc1ccccc1F)C1CCCN(C(=O)Nc2ccccc2)C1 (stereo not drawn) | 3.18
81 | CCCn1c(C)cc(/C=C(\C#N)C(=O)O)c1C | 10.4
82 | c1ccc(-n2c(SCc3nc(-c4cccs4)no3)nnc2-c2ccco2)cc1 | -42.6
83 | CN1CCN(c2ccccc2NC(=O)c2cc(Br)ccc2Cl)CC1 | -76.4
84 | COc1ccc(S(=O)(=O)N2CCC(Cc3ccccc3)CC2)cc1NC(C)=O | 20.5
